This note sets out measurements from the supplement of paper PMC10127200.

What all share (assay): Euclidean distance of Cell Painting phenotypic profile (signed KS, 77 features) to DMSO centroid (dimensionless distance); 5 or 10 uM (library dependent); higher = stronger phenotypic change vs DMSO (phenoactivity)
Common to all, as to conditions: 48 h

Assay [1] relates to 786-O. In outline:
(§1)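 Five cancer lines, together with a healthy fibroblast line, received library compounds for 48 h at a library-dependent 10 or 5 uM and 0.1% DMSO final. Harmony then derived 77 features from confocal 20X images (9 fields/well) of the stained cells, scoring each as a signed Kolmogorov-Smirnov statistic against same-plate vehicle wells. After plate-position correction, correlation weighting and replicate averaging at the top dose, phenoactivity was taken as each profile's Euclidean distance to the median vehicle profile.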

In assay [2] the test system is A549. In outline:
as §1

In assay [3] the test system is DU145. In outline:
as §1

Assay [4] has as its system FB. Summed up: as §1
The subject of assay [5] is HEPG2. In outline: as §1
The subject of assay [6] is OVCAR4. In outline:
as §1

Structures can show the parent of a compound that is named as a salt.

With `C[C@@H](c1ncncc1F)[C@](O)(Cn1cncn1)c1ccc(F)cc1F` [Voriconazole], the Euclidean distance in assay [1] turned out to be 1.9; in assay [2], 1.17; in assay [3] it was 0.9; in assay [4], 1.01; in assay [5] it was 0.988; in assay [6] it was 1.25.

Take `NCCc1c[nH]cn1` [Histamine Phosphate]: the Euclidean distance in assay [1] was found to be 1.2; in assay [2], 0.956; in assay [3], 1.77; in assay [4], 1.25; in assay [5], 1.23; in assay [6], 1.04.

Regarding `Nc1ccc(S(=O)(=O)c2ccc(N)cc2)cc1` [Dapson], the Euclidean distance in assay [1] came out at 1.45; in assay [2], 2.62; in assay [3], 2.45; in assay [4], 1.64; in assay [5] it was 0.497; in assay [6] it was 1.8.

For `COc1ccc(CCNCC(O)COc2cccc(C)c2)cc1OC` (centres undefined) [Bevantolol hydrochloride], the Euclidean distance in assay [1] was 1.02; in assay [2], 0.717; in assay [3], 1.07; in assay [4] it was 1.21; in assay [5], 0.573; in assay [6], 1.03.

For the compound `COc1cc(OC2CCN(C)CC2)ccc1Nc1ncc2c(n1)n(C1CCCC1)c(=O)n2C`, the Euclidean distance was 1.53 in assay [1]; 2.28 in assay [2]; 1.39 in assay [3]; 2.84 in assay [4]; 1.78 in assay [5]; 1.83 in assay [6].

For `CN1CCN(CC(=O)N2c3ccccc3C(=O)Nc3cccnc32)CC1` [Pirenzepine dihydrochloride], the Euclidean distance in assay [1] worked out at 0.695; in assay [2], 1.06; in assay [3], 0.77; in assay [4] it was 0.7; in assay [5], 1.03; in assay [6] it was 0.804.

`Nc1ccc(C(=O)O)c(O)c1` [Sodium 4-Aminosalicylate]: the Euclidean distance in assay [1] was found to be 1.34; in assay [2] it was 2.62; in assay [3] it was 1.27; in assay [4], 2.47; in assay [5] it was 1.02; in assay [6] it was 1.43.

As for `CCC[S+]([O-])c1ccc2[nH]c(NC(=O)OC)nc2c1` (centres undefined) [Albendazole Oxide], the Euclidean distance in assay [1] came out at 1.29; in assay [2], 1.23; in assay [3], 0.768; in assay [4], 0.918; in assay [5] it was 0.943; in assay [6], 1.26.

As for `CCOc1ccc(C[C@H]2NC(=O)CCSSC[C@@H](C(=O)N3CCC[C@H]3C(=O)N[C@@H](CCCN)C(=O)NCC(N)=O)NC(=O)[C@H](CC(N)=O)NC(=O)[C@H]([C@@H](C)O)NC(=O)[C@H]([C@@H](C)CC)NC2=O)cc1` [Atosiban Acetate], the Euclidean distance in assay [1] came to 1.21; in assay [2], 1.46; in assay [3], 1.05; in assay [4] it was 1.59; in assay [5] it was 1.37; in assay [6], 1.9.

On to `COC[C@H]1C[C@@H](c2nc(-c3ccc4c(c3)COc3cc5c(ccc6nc([C@@H]7CC[C@H](C)N7C(=O)[C@@H](NC(=O)OC)C(C)C)[nH]c65)cc3-4)c[nH]2)N(C(=O)[C@H](NC(=O)OC)c2ccccc2)C1` [Velpatasvir], for which the Euclidean distance in assay [1] was found to be 1.14; in assay [2], 1.43; in assay [3] it was 1.28; in assay [4] it was 2.05; in assay [5], 1.32; in assay [6], 1.1.

In the case of `C[C@]1(Cn2ccnn2)[C@H](C(=O)O)N2C(=O)C[C@H]2S1(=O)=O` [Tazobactam], the Euclidean distance in assay [1] is 0.708; in assay [2], 0.639; in assay [3] it was 0.78; in assay [4] it was 0.984; in assay [5] it was 0.41; in assay [6] it was 0.673.

With `CN1CC2c3ccccc3Oc3ccc(Cl)cc3C2C1` (centres undefined) [Asenapine], the Euclidean distance in assay [1] came to 1.1; in assay [2], 0.811; in assay [3] it was 0.805; in assay [4] it was 1.19; in assay [5] it was 1.03; in assay [6], 0.94.

Regarding `CCCN1CCCC[C@H]1C(=O)Nc1c(C)cccc1C` [Ropivacaine], the Euclidean distance in assay [1] came out at 1.19; in assay [2], 1.64; in assay [3], 0.902; in assay [4], 1.93; in assay [5], 1.18; in assay [6], 1.31.

Take `CC[C@]1(O)C[C@H]2CN(CCc3c([nH]c4ccccc34)[C@@](C(=O)OC)(c3cc4c(cc3OC)N(C=O)[C@H]3[C@@](O)(C(=O)OC)[C@H](OC(C)=O)[C@]5(CC)C=CCN6CC[C@]43[C@@H]65)C2)C1` [Vincristine]: the Euclidean distance in assay [1] stood at 3.12; in assay [2], 2.61; in assay [3], 4.78; in assay [4], 3.47; in assay [5] it was 3.99; in assay [6], 2.86.

Turning to `CNC(=O)c1ccccc1Nc1nc(Nc2ccc(N3CCOCC3)cc2OC)ncc1Cl`, the Euclidean distance in assay [1] came to 2.97; in assay [2] it was 3.02; in assay [3] it was 2.18; in assay [4] it was 3.92; in assay [5], 2.08; in assay [6], 3.5.

Consider `OC[C@H]1O[C@@H](c2ccc(Cl)c(Cc3ccc(O[C@H]4CCOC4)cc3)c2)[C@H](O)[C@@H](O)[C@@H]1O`, for which the Euclidean distance in assay [1] worked out at 0.965; in assay [2] it was 0.753; in assay [3], 1.39; in assay [4], 0.912; in assay [5], 0.52; in assay [6], 0.801.

Take `Cc1nccn1CC1CCc2c(c3ccccc3n2C)C1=O` (centres undefined) [Ondansetron Hydrochloride Dihydrate]: the Euclidean distance in assay [1] is 1.23; in assay [2], 0.687; in assay [3], 0.998; in assay [4], 1.01; in assay [5], 1.39; in assay [6], 1.43.

With `O=C(c1ccc(F)c(F)c1Nc1ccc(I)cc1F)N1CC(O)([C@@H]2CCCCN2)C1` [Cobimetinib (GDC-0973. RG7420)], the Euclidean distance came to 2.92 in assay [1]; 2.56 in assay [2]; 3.23 in assay [3]; 4.08 in assay [4]; 5.18 in assay [5]; 2.85 in assay [6].

As to `CC(C(=O)O)c1ccc2c(c1)CC(=O)c1ccccc1S2` (centres undefined) [Zaltoprofen], the Euclidean distance in assay [1] was 1.08; in assay [2], 1.02; in assay [3], 1.23; in assay [4], 0.873; in assay [5], 0.423; in assay [6], 1.24.

Take `N.N.O=C([O-])C[O-].[Pt+2]` [Nedaplatin]: the Euclidean distance in assay [1] came out at 3.19; in assay [2], 2.86; in assay [3], 4.02; in assay [4], 3.24; in assay [5], 2.92; in assay [6], 2.99.

Turning to `COc1ccc(-c2coc3cc(O)cc(O)c3c2=O)cc1` [Biochanin A], the Euclidean distance in assay [1] was determined as 0.496; in assay [2], 0.937; in assay [3] it was 0.839; in assay [4], 0.805; in assay [5], 1.1; in assay [6], 0.958.

On to `CCC[C@@H]1C[C@@H](C(=O)N[C@@H]([C@H]2O[C@H](SC)[C@H](O)[C@@H](O)[C@H]2O)[C@H](C)Cl)N(C)C1` [Clindamycin HCl], for which the Euclidean distance in assay [1] worked out at 1.06; in assay [2], 0.576; in assay [3], 0.99; in assay [4] it was 0.761; in assay [5], 0.82; in assay [6], 0.755.

As for `Cn1c(N2CCCCS2(=O)=O)nc(C(=O)NCc2ccc(F)cc2)c(O)c1=O`, the Euclidean distance in assay [1] stood at 3.24; in assay [2], 2.86; in assay [3], 4.79; in assay [4] it was 2.83; in assay [5], 3.37; in assay [6], 3.36.

On to `CC(CN1c2ccccc2Sc2ccccc21)N(C)C` (centres undefined) [Promethazine HCl], for which the Euclidean distance in assay [1] was found to be 0.72; in assay [2] it was 0.962; in assay [3] it was 1.47; in assay [4], 1.72; in assay [5], 0.856; in assay [6] it was 1.1.
